What all share (settings): mRNA level, 48 h; actives raise or lower the signal
Read-out in one assay: BCL2L11 (gene 10018)
In words: LTEA_HepaRG_BCL2L11: Life Technologies and Expression Analysis (LTEA) Assay for Bcl-2 (BCL2L11) gene using HepaRG (AID 2283473). The method, boiled down: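 HepaRG, 48 h exposure, 8-pt half-log series from 100 uM in 0.5% DMSO, duplicates; qRT-PCR (Fluidigm TaqMan) for BCL2L11, housekeeping-normalized; bidirectional curve fit relative to DMSO baseline.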

Read-out in assay [1]: Apolipoprotein A-V (APOA5) gene, APOA5 (gene 116519)
The experiment in a line: LTEA_HepaRG_APOA5: Life Technologies and Expression Analysis (LTEA) Assay for Apolipoprotein A-V (APOA5) gene using HepaRG (AID 2283474). A digest of the protocol:
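HepaRG, 48 h chemical exposure in serum-free induction medium, 8-pt half-log series (top 100 uM), 0.5% DMSO vehicle, duplicates. Readout: APOA5 mRNA by qRT-PCR, housekeeping-normalized; bidirectional fit vs DMSO baseline.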

Read-out in assay [2]: Apoptosis regulator Bcl-2 (Homo sapiens) (UniProt P10415)
The experiment in a line: LTEA_HepaRG_BCL2: Life Technologies and Expression Analysis (LTEA) Assay for Bcl-2 gene using HepaRG (AID 2283475). A digest of the protocol:
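qRT-PCR of BCL2 transcript, normalized to three housekeeping genes (ACTB, GAPDH, POLR2A), after 48 h chemical exposure of HepaRG cells; concentrations top 100 uM with half-log dilutions, 0.5% DMSO vehicle, duplicates; changes up or down fitted relative to vehicle.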

Read-out in assay [3]: Bcl-2 (BID) gene, BID (gene 637)
In words: LTEA_HepaRG_BID: Life Technologies and Expression Analysis (LTEA) Assay for Bcl-2 (BID) gene using HepaRG (AID 2283476). A digest of the protocol: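 Duplicate 48 h treatments of HepaRG cells in serum-free induction medium spanned 100 uM downward in half-log steps, 0.5% DMSO. Transcript change quantified by qRT-PCR against three housekeeping genes, fitted up or down versus DMSO.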

Read-out in the next assay: Caspase-3 (Homo sapiens) (UniProt P42574)
The experiment in a line: LTEA_HepaRG_CASP3: Life Technologies and Expression Analysis (LTEA) Assay for cysteine-aspartic acid protease (CASP3) using HepaRG (AID 2283477). The method, boiled down: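 HepaRG, 48 h exposure, 8 conc. (top 100 uM, half-log steps, duplicate), 0.5% DMSO vehicle; qRT-PCR of CASP3 transcript, housekeeping-normalised (ACTB/GAPDH/POLR2A); bidirectional curve fit vs DMSO baseline.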

Read-out in assay [4]: Cytochrome P450 (CYP24A1), CYP24A1 (gene 1591)
The experiment in a line: LTEA_HepaRG_CYP24A1: Life Technologies and Expression Analysis (LTEA) Assay for Cytochrome P450 (CYP24A1) using HepaRG (AID 2283478). The method, boiled down:
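qRT-PCR read-out: CYP24A1 transcript levels normalized to three housekeeping genes, bidirectional curve fits against 0.5% DMSO baseline. Human HepaRG cells treated 48 h with chemicals at eight concentrations from 100 uM in half-log steps.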

Read-out in assay [5]: Cytochrome P450 (CYP1A2), CYP1A2 (gene 1544)
The experiment in a line: LTEA_HepaRG_CYP1A2: Life Technologies and Expression Analysis (LTEA) Assay for Cytochrome P450 (CYP1A2) using HepaRG (AID 2283479). The method, boiled down:
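HepaRG, 48 h exposure, top 100 uM, half-log 8-pt, 0.5% DMSO vehicle, duplicates. Readout: TaqMan qRT-PCR of CYP1A2 mRNA, housekeeping-normalized (ACTB/GAPDH/POLR2A). Gain/loss fit relative to DMSO baseline.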

Read-out in assay [6]: cysteine-aspartic acid protease (CASP8), CASP8 (gene 841)
The experiment in a line: LTEA_HepaRG_CASP8: Life Technologies and Expression Analysis (LTEA) Assay for cysteine-aspartic acid protease (CASP8) using HepaRG (AID 2283480). A digest of the protocol: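 Concentration-response in duplicate up to 100 uM (half-log steps, 0.5% DMSO) on differentiated HepaRG cultures for 48 h. Expression change of CASP8 mRNA is determined by TaqMan qRT-PCR with housekeeping-gene normalization.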

Read-out in assay [7]: Cytochrome P450 (CYP2B6), CYP2B6 (gene 1555)
The experiment in a line: LTEA_HepaRG_CYP2B6: Life Technologies and Expression Analysis (LTEA) Assay for Cytochrome P450 (CYP2B6) using HepaRG (AID 2283481). A digest of the protocol: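 Read-out is CYP2B6 mRNA by TaqMan qRT-PCR, normalized to three housekeeping genes and fitted bidirectionally against 0.5% DMSO baseline. Human HepaRG cells received test chemicals for 48 h, top concentration 100 uM, half-log dilutions.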

Read-out in assay [8]: Cytochrome P450 2C19 (Homo sapiens) (UniProt P33261)
The experiment in a line: LTEA_HepaRG_CYP2C19: Life Technologies and Expression Analysis (LTEA) Assay for CYP2C19 using HepaRG (AID 2283482). The method, boiled down:
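HepaRG, 48 h chemical exposure, 8-pt half-log series from 100 uM in 0.5% DMSO, duplicates. Readout: CYP2C19 mRNA by TaqMan qRT-PCR, housekeeping-normalized. Bidirectional fit vs DMSO baseline; phenobarbital 1mM as induction control.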

Read-out in another assay: CYP2C8 (gene 1558)
In words: LTEA_HepaRG_CYP2C8: Life Technologies and Expression Analysis (LTEA) Assay for CYP2C8 using HepaRG (AID 2283483). A digest of the protocol:
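This is a transcriptional endpoint in HepaRG cultures: 48 h exposure, highest concentration 100 uM. CYP2C8 mRNA is quantified by TaqMan qRT-PCR.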

Read-out in another assay: CYP2C9 (gene 1559)
The experiment in a line: LTEA_HepaRG_CYP2C9: Life Technologies and Expression Analysis (LTEA) Assay for CYP2C9 using HepaRG (AID 2283484). A digest of the protocol: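 Eight-point concentration-response (highest 100 uM, half-log dilutions) in HepaRG cells for 48 h; CYP2C9 expression by qRT-PCR normalized to ACTB, GAPDH, POLR2A. Bidirectional fit, DMSO baseline.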

Read-out in a further assay: CYP2E1 (gene 1571)
The experiment in a line: LTEA_HepaRG_CYP2E1: Life Technologies and Expression Analysis (LTEA) Assay for CYP2E1 using HepaRG (AID 2283485). A digest of the protocol:
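CYP2E1 transcript measured by Fluidigm qRT-PCR against three housekeeping genes in human HepaRG cells treated 48 h (top 100 uM, half-log steps, 0.5% DMSO vehicle). Gain or loss fitted relative to DMSO baseline.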

Read-out in another assay: CYP4A11 (gene 1579)
In words: LTEA_HepaRG_CYP4A11: Life Technologies and Expression Analysis (LTEA) Assay for CYP4A11 using HepaRG (AID 2283486). A digest of the protocol:
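CYP4A11 transcript levels were quantified by TaqMan qRT-PCR after HepaRG human liver cells were treated for 48 hours with test chemicals (top 100 uM, half-log dilutions, 0.5% DMSO). Gain or loss of signal was fitted relative to DMSO.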

Read-out in assay [9]: Cytochrome P450 3A4 (Homo sapiens) (UniProt P08684)
The experiment in a line: LTEA_HepaRG_CYP3A4: Life Technologies and Expression Analysis (LTEA) Assay for CYP3A4 using HepaRG (AID 2283487). A digest of the protocol: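 Differentiated HepaRG cells in serum-free induction medium exposed in duplicate for 48 h to 8 half-log concentrations up to 100 uM in 0.5% DMSO. CYP3A4 mRNA measured by qRT-PCR normalized to ACTB, GAPDH and POLR2A; bidirectional fit versus DMSO.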

Read-out in assay [10]: DNA damage-inducible transcript 3 (DDIT3), DDIT3 (gene 1649)
In words: LTEA_HepaRG_DDIT3: Life Technologies and Expression Analysis (LTEA) Assay for DNA damage-inducible transcript 3 (DDIT3) using HepaRG (AID 2283488). A digest of the protocol: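 DDIT3 transcript was quantified by qRT-PCR with ACTB/GAPDH/POLR2A normalization after 48 h chemical treatment of differentiated HepaRG cells in 0.5% DMSO. Dosing was eight-point, half-log, top 100 uM, duplicate wells. Curves fitted bidirectionally versus DMSO.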

Read-out in assay [11]: Pro-epidermal growth factor (Homo sapiens) (UniProt P01133)
In words: LTEA_HepaRG_EGF: Life Technologies and Expression Analysis (LTEA) Assay for Epidermal growth factor (EGF) using HepaRG (AID 2283489). A digest of the protocol:
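qRT-PCR readout of EGF transcript after 48 h chemical exposure of HepaRG cells; eight concentrations from 100 uM down in half-log steps, duplicate wells, 0.5% DMSO vehicle. Bidirectional curve fitting against DMSO baseline.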

Read-out in assay [12]: Early growth response protein 1 (EGR1) transcription factor, EGR1 (gene 1958)
In words: LTEA_HepaRG_EGR1: Life Technologies and Expression Analysis (LTEA) Assay for Early growth response protein 1 (EGR1) transcription factor using HepaRG (AID 2283490). The method, boiled down:
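EGR1 expression change in human HepaRG after 48 h chemical exposure, assessed by housekeeping-normalized qRT-PCR; concentration-response up to 100 uM, fitted in both directions against DMSO controls.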

Read-out in assay [13]: Ezrin (EZR), EZR (gene 7430)
In words: LTEA_HepaRG_EZR: Life Technologies and Expression Analysis (LTEA) Assay for Ezrin (EZR) using HepaRG (AID 2283491). A digest of the protocol:
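Differentiated human HepaRG cells, 48 h after plating, were exposed in serum-free induction medium for 48 hours to eight half-log concentrations up to 100 uM in 0.5% DMSO. EZR mRNA was measured by TaqMan qRT-PCR, normalized to ACTB, GAPDH and POLR2A, and fitted bidirectionally against DMSO.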

Read-out in assay [14]: Cytochrome P450 3A7 (Homo sapiens) (UniProt P24462)
The experiment in a line: LTEA_HepaRG_CYP3A7: Life Technologies and Expression Analysis (LTEA) Assay for CYP3A7 using HepaRG (AID 2283492). A digest of the protocol:
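CYP3A7 transcript levels were read by TaqMan qRT-PCR on Fluidigm arrays after 48 h chemical exposure of human HepaRG cells, with housekeeping-gene normalisation. Eight half-log concentrations up to 100 uM in 0.5% DMSO were tested in duplicate.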

The source made the active and inactive calls. The calls were made as follows: active = hit-call score of the fitted dose curve at least 0.9, where 1 is the maximum; inactive = score below 0.9.

What is called AC50 is the concentration at which the activity in the assay is half-maximal.

Chain of Caspase-3 (Homo sapiens) (P42574 whole entry, looked up): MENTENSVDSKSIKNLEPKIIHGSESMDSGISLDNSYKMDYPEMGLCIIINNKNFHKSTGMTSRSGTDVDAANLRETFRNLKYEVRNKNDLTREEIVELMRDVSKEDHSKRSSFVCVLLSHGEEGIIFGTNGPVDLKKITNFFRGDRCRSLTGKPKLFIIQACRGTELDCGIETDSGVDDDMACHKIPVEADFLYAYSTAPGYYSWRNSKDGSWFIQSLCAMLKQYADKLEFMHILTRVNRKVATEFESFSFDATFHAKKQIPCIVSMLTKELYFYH
Chain of Cytochrome P450 3A7 (Homo sapiens) (P24462 whole entry, looked up): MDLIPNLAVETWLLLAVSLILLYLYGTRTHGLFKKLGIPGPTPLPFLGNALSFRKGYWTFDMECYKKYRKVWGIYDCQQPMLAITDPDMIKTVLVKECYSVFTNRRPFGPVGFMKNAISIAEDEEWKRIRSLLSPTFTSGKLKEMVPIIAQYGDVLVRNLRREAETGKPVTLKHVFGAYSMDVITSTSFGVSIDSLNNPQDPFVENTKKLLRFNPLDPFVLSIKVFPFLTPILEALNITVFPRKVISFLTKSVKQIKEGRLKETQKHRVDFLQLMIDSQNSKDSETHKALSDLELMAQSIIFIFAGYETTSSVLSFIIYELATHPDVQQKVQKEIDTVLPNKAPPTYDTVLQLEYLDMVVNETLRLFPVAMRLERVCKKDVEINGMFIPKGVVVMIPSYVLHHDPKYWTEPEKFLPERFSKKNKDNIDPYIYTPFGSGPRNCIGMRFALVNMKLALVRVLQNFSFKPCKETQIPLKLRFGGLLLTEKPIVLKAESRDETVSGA
Chain of Apoptosis regulator Bcl-2 (Homo sapiens) (P10415 whole entry, looked up): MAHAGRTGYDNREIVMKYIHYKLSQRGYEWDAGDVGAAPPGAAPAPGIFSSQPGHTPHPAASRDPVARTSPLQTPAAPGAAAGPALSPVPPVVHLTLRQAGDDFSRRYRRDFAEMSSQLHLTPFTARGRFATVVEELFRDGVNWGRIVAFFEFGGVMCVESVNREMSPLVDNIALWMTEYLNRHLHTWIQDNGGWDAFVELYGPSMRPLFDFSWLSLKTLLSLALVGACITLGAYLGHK
Chain of Cytochrome P450 2C19 (Homo sapiens) (P33261 whole entry, looked up): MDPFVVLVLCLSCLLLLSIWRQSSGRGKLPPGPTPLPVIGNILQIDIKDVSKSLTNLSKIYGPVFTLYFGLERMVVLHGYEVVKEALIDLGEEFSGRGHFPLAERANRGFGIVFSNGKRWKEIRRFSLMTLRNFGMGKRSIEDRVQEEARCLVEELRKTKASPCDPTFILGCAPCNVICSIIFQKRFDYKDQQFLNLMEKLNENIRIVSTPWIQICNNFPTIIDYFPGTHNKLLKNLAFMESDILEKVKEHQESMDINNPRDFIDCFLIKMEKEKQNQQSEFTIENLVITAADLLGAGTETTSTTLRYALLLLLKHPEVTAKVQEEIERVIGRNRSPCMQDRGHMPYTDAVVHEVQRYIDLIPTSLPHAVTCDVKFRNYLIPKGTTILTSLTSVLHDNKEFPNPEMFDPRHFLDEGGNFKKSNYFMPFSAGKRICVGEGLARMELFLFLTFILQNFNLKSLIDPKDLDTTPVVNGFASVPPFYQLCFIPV
Chain of Cytochrome P450 3A4 (Homo sapiens) (P08684 whole entry, looked up): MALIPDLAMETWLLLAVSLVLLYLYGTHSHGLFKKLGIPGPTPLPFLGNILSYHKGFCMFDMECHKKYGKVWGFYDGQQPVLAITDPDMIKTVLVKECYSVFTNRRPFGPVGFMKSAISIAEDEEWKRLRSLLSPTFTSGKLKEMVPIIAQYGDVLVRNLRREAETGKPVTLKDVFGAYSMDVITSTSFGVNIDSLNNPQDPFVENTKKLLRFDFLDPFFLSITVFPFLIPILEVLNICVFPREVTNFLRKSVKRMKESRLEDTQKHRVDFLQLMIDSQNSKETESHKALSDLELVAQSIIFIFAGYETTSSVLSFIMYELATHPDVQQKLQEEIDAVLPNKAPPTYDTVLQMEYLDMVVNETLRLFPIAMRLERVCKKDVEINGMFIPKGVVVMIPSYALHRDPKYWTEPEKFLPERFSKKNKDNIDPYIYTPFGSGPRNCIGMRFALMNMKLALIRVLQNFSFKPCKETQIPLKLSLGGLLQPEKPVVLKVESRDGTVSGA

In the case of `ClCCOCCCl`, the compound was classed as inactive (with BCL2L11 (gene 10018); in assay [1]; in [2]; in assay [3]; with Caspase-3 (Homo sapiens); in assay [4]). For the same compound, the compound was called inactive (in assay [5]; in assay [6]; in assay [7]; in assay [8]; with CYP2C8 (gene 1558); in the assay with CYP2C9 (gene 1559)). Moreover, the call (in the assay with CYP2E1 (gene 1571); with CYP4A11 (gene 1579); in [9]; in assay [10]; in [11]; in assay [12]) was inactive. Further, the compound was called inactive in assay [13] and in assay [14].

On to `c1ccc(NNc2ccccc2)cc1`, for which the call (with BCL2L11 (gene 10018); in assay [1]; in assay [2]; in assay [3]; with Caspase-3 (Homo sapiens); in assay [4]) was inactive. The result (in [6]; in [8]; in the assay with CYP2C8 (gene 1558); in the assay with CYP2C9 (gene 1559); in the assay with CYP2E1 (gene 1571); with CYP4A11 (gene 1579)) was inactive. Besides, the call in assay [10], in [11], in assay [12], in [13] and in [14] was inactive. The figures for the AC50 in assay [5] and in assay [7] were 32.7 µM (active) and 5.26 µM (active), respectively.

`Cn1cc(-c2ccccc2)c(=O)c(-c2cccc(C(F)(F)F)c2)c1`: the compound was classed as inactive (in the assay with BCL2L11 (gene 10018); in [1]; in assay [2]; in assay [3]; with Caspase-3 (Homo sapiens); in assay [4]). For the same compound, the compound was classed as inactive (in assay [6]; with CYP4A11 (gene 1579); in [11]; in [12]; in [13]). For the same compound, the AC50 in [5] was 87.5 µM (active); in assay [7], 1.09 µM (active); in assay [8], 4.63 µM (active); in the assay with CYP2C8 (gene 1558) it was 3.59 µM (active); in the assay with CYP2C9 (gene 1559), 0.468 µM (active); in the assay with CYP2E1 (gene 1571), 11.9 µM (active). Moreover, the concentration at half-maximal activity (AC50) was 2.92 µM (active) in [9], 89.8 µM (active) in [10] and 1.52 µM (active) in assay [14].

The values are drawn from PubChem BioAssay (EPA / NIEHS).
